Where “and” joins values, the source holds several entries; their conditions need not be identical. Equal entries are not always repeated.
Key:
Assay type in all cases: functional
[1] = molecular target: Solute carrier family 2, facilitated glucose transporter member 1 (Homo sapiens) (UniProt P11166); experiment: ST_JUDE_LEISH: Cytotoxicity at 2uM final concentration against transgenic Leishmania Mexicana promastigotes LmGLUT1 that are glucose transport deficient and complemented with the human glucose transporter GLUT1. Activity is measured by DNA content using SYBR green in vitro
[2] = molecular target: Hexose transporter 1 (Plasmodium falciparum) (UniProt O97467); experiment: ST_JUDE_LEISH: Cytotoxicity at 2uM final concentration against transgenic Leishmania Mexicana promastigotes LmPfHT that are glucose transport deficient and complemented with the Plasmodium falciparum hexose transporter. Activity is measured by DNA content using SYBR green in vitro
[3] = molecular target: Glucose transporter (Leishmania mexicana) (UniProt O61059); experiment: ST_JUDE_LEISH: Cytotoxicity at 2uM final concentration against transgenic Leishmania Mexicana promastigotes LmGT2 that are glucose transport deficient and complemented with the L. Mexicana glucose transporter 2. Activity is measured by DNA content using SYBR green in vitro

Chain of Solute carrier family 2, facilitated glucose transporter member 1 (Homo sapiens) (P11166 whole entry): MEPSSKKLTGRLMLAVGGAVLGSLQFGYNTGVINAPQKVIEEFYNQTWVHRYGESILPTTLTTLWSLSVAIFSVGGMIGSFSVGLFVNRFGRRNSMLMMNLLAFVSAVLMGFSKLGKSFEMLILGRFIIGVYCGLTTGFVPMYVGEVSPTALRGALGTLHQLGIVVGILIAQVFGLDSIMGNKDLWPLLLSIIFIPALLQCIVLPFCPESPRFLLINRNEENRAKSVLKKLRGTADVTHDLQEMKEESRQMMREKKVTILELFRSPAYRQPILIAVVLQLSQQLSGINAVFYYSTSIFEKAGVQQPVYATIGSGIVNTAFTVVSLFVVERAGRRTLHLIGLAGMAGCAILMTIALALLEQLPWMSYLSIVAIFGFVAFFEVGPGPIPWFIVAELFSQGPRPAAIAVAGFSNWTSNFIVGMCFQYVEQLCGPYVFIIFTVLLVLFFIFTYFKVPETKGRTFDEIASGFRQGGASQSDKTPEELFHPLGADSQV

| SMILES | inhibition [1] | inhibition [2] | inhibition [3] |
| --- | --- | --- | --- |
| C/C=C1/CN2CC[C@H]1C[C@H]2[C@H](O)c1ccnc2ccc(OC)cc12 | -0.87% | -2.22% | 2.08% |
| O=C(C=Cc1ccc(F)c(Br)c1)N1CCC(CN2CCC(c3c[nH]c4ccccc34)CC2)CC1 | 17.6% | 15.9% | 13.1% |
| COc1ccc(C=CC(=O)NC2CCC(CN3CCC(c4c[nH]c5ccccc45)CC3)CC2)cc1 (stereo unspecified) | 3.28% and -0.32% | 1.24% and -0.89% | -5.37% and -4.75% |
| O=C(/C=C/c1ccc2ccccc2c1)NC1CCC(CN2CCC(c3c[nH]c4ccccc34)CC2)CC1 (stereo unspecified) | 1.06% | 1.84% | 3.4% |
| CC(C)CNCc1ccc(-c2cccc(CN(C(=O)CCC3CCCC3)C3CCN(Cc4ccccc4)CC3)c2)cc1 | 16.4% | 12.3% | 10.7% |
| Cc1ccc(CC(C)NCC(O)c2cccc(Cl)c2)cc1F (stereo unspecified) | 9.84% | 9.76% | 9.69% |
| CC[C@H]1CN2CC[C@H]1C[C@H]2[C@H](O)c1cc(-c2ccccc2F)nc2ccc(OC)cc12 | 0.68% | 1.58% | 0.34% |
| COc1cc(C=CC(=O)NC2CCC(CN3CCC(c4c[nH]c5ccccc45)CC3)CC2)cc(OC)c1 (stereo unspecified) | -1.01% | -2.18% | -3.65% |
| COCCNCc1ccc(-c2cccc(CN(C(=O)CCC3CCCC3)C3CCN(Cc4ccccc4)CC3)c2)cc1 | -4.16% | 1.28% | -1.05% |
| O=C1COc2ccccc2N1CCN1CCC(NCc2ccc(-c3cccs3)cc2)CC1 | 8.28% | 7.16% | 3.03% |
| COc1cc(/C=C/C(=O)NC2CCC(CN3CCC(c4c[nH]c5ccccc45)CC3)CC2)ccc1O (stereo unspecified) | 0.32% and 3.25% | 1.97% and 2.79% | 1.02% and 1.53% |
| COC(=O)c1ccc(CC(C)NCC(O)c2cccc(Cl)c2Cl)cc1 (stereo unspecified) | 3.29% | 2.6% | 3.04% |
| C#CCOc1ccc(CC(C)NCC(O)c2cccc(C(F)(F)F)c2)cc1 (stereo unspecified) | 0.24% | 0.36% | 0.98% |
| Cc1[nH]c2ccc(O)cc2c1C1CCN(CC2CCC(NC(=O)/C=C/c3ccc(Cl)c(Cl)c3)CC2)CC1 (stereo unspecified) | 0.37% | 0.95% | 0.57% |
| COC(=O)c1ccc(CC(C)NCC(O)c2cccc3ccccc23)cc1 (stereo unspecified) | 4.9% | 3.26% | 2.22% |
| O=C(Nc1cc(C(F)(F)F)cc(C(F)(F)F)c1)c1cc(Cl)ccc1O | 7.09% | 7.96% | 8.03% |
| CCCCCc1cc(O)c2c(c1)OC(C)(C)CC2C1=CCN(Cc2ccccc2)CC1 (stereo unspecified) | 2.07% | 2.23% | 2.74% |

Source: ChEMBL document CHEMBL3433997, “St. Jude Leishmania screening dataset” (2016)
